High-throughput results (PubChem)
Hits are enriched below; roughly 17% of the tested compounds scored in any of these assays.
TGFb SMAD3 inh – inhibitors of TGF-b signaling; HepG2 CAGA-GFP TGF-b/SMAD3 reporter, GFP fluorescence, 18 h; TGF-beta stimulated, 500 pg/mL final; Potency, µM (series often up to 46.1 µM), most hits filed as inhibitors; 410,000 tested, 1.2% active; AID 588855; note: nearly all actives have a fitted effect of over 65% in size
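HEPG2 CAGA-GFP cells (1000/well, DMEM with 1% FBS) were pre-incubated 2 h at 37 degrees C, given compound by pin tool, then stimulated with TGF-beta at 500 pg/mL final for 18 h before per-cell GFP fluorescence imaging.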
TDP1 cell CPT – DT40-hTDP1 cell growth loss with CPT; Potency, µM (highest dose often 46.2 µM), hits mostly inhibitors; chicken DT40 Tdp1-/-;hTDP1 cells + 20 nM CPT, ATP luminescence, 48 h; 420,000 tested, 12% active; note: nearly all actives have a fitted effect of over 55% in size
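Chicken DT40 Tdp1-/- cells complemented with human TDP1, 400 cells/well, exposed to compounds plus 20 nM camptothecin for at least 48 h at 37 C; viability read as ATP content by CellTiter-Glo luminescence.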
ATXN viability – reduces viability in counter-screen for ATXN expression inhibitors; Potency, µM (series often up to 56.7 µM), most hits filed as cytotoxic; 400,000 tested, 0.49% active; S2 cells (HEK-293 line with an ATXN2-luciferase reporter) viability, CellTiter-Fluor protease fluorescence, 24 h; note: nearly all actives have a fitted effect of over 40% in size
HepG2 viability – counter-screen for TGF-b inhibitors: cytotoxicity in HepG2 cells. Potency, µM (top dose mostly 46.1 µM), usual class: cytotoxic. HepG2 CAGA-GFP viability, ATP luminescence, 18 h. AID 588856. 410,000 tested, 0.76% active
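HepG2 CAGA-GFP cells (1000/well, DMEM with 1% FBS) received compound, then TGF-beta at 500 pg/mL final, and were incubated 18 hours at 37 degrees C. Viability was read by CellTiter-Glo luminescence. Media-only wells were set as complete cell-killing and DMSO as no toxicity.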
TDP1 cell noCPT – qHTS for Inhibitors of human tyrosyl-DNA phosphodiesterase 1 (TDP1): qHTS in cells in absence of CPT | Potency, µM (titrated, usually from 46.2 µM), actives largely listed as inhibitors | 420,000 tested, 15% active | AID 686978, 2013 | DT40 Tdp1-/- hTDP1 cells, no CPT, ATP luminescence, 48 h; note: nearly all actives have a fitted effect of over 55% in size
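No-CPT arm: Tdp1-/-;hTDP1 DT40 cells (400/well) plus compounds, incubated ≥48 hr at 37 °C. Readout CellTiter-Glo luminescence.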
ATXN2 expr inh – reduces ATXN2 reporter expression in HEK-293 cells; Potency, µM (series often up to 57 µM), hits mostly inhibitors; 360,000 tested, 0.72% active; HEK-293 ATXN2-luciferase reporter, luminescence, 24 h; note: nearly all actives have a fitted effect of over 55% in size
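qHTS (up to 57 uM final) was run with 24 h compound exposure of reporter cells at 37 °C. Each well was multiplexed: SteadyGlo luminescence measured ATXN2-luciferase expression after a fluorogenic Gly-Phe-AFC viability readout (25 uM final).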
Hits are given with their value. Calls come from the whole dose curve; as a rule, active = well fitted curve in the direction sought with a large enough effect; inconclusive = small, poorly fitted or top-dose-only effect, or another doubt; inactive = no such curve, though single readings can be large; an effect the other way counts as inactive or inconclusive.

How did Cc1nnc(NC(=O)Nc2cccc(Cl)c2)s1 do in these assays?
TGFb SMAD3 inh: inactive; TDP1 cell CPT: inconclusive; ATXN viability: inactive; HepG2 viability: inactive; TDP1 cell noCPT: 13µM; ATXN2 expr inh: inactive

What do the screens show for `COc1ccc(NC(=O)Cc2coc3cc(C)cc(C)c23)c(OC)c1`?
TGFb SMAD3 inh: inactive; TDP1 cell CPT: 20.6µM; ATXN viability: inactive; HepG2 viability: inactive; TDP1 cell noCPT: inconclusive; ATXN2 expr inh: inactive

What do the screens show for `CC(C)c1ccc(OCC(=O)NN2C(=O)c3ccccc3C2=O)c(Br)c1`?
TGFb SMAD3 inh: inactive; TDP1 cell CPT: inactive; ATXN viability: inconclusive; HepG2 viability: inactive; TDP1 cell noCPT: inactive

What do the screens show for `COc1ccc(-c2cnc3c(c2)C(=O)N([C@H](C)CO)C[C@@H](C)[C@@H](CN(C)C(=O)NC2CCCC2)O3)cc1`?
TGFb SMAD3 inh: inactive; TDP1 cell CPT: inactive; ATXN viability: inactive; HepG2 viability: inactive; TDP1 cell noCPT: inactive; ATXN2 expr inh: inactive

How did CC[C@H](C)C(=O)O[C@H]1CCC=C2C=C[C@H](C)[C@H](CC[C@@H]3C[C@H](O)CC(=O)O3)[C@H]21 do in these assays?
TDP1 cell CPT: 18.8µM; TDP1 cell noCPT: 13.3µM

How did O=C(CN1CCc2cc3c(cc2C1)OCCCO3)Nc1c(F)cccc1F do in these assays?
TGFb SMAD3 inh: inactive; TDP1 cell CPT: 23.1µM; ATXN viability: inactive; HepG2 viability: inactive; TDP1 cell noCPT: inconclusive; ATXN2 expr inh: inactive

What do the screens show for `O=C(N/N=C\C=C\c1ccc([N+](=O)[O-])o1)c1cccs1`?
TGFb SMAD3 inh: inconclusive; TDP1 cell CPT: 4.11µM; ATXN viability: inactive; HepG2 viability: inactive; TDP1 cell noCPT: 3.26µM; ATXN2 expr inh: inactive

How did C=C1C(=O)O[C@H]2[C@H]1[C@H](OC(=O)/C(C)=C\C)C[C@]1(CO1)[C@@H]1[C@H](OC(C)=O)C=C(C)[C@]21O do in these assays?
TGFb SMAD3 inh: inconclusive; TDP1 cell CPT: 12µM; ATXN viability: inconclusive; HepG2 viability: inactive; TDP1 cell noCPT: 13µM; ATXN2 expr inh: inactive

How did Cc1cc(C)c(C(N)=O)c(Nc2ccc3c(c2)OCCO3)n1 do in these assays?
TGFb SMAD3 inh: inactive; TDP1 cell CPT: inconclusive; ATXN viability: inactive; HepG2 viability: inactive; TDP1 cell noCPT: 7.3µM; ATXN2 expr inh: inactive

Results for CCOC(=O)c1cnn(-c2cccc(F)c2)c1C1CCNCC1 ?
TGFb SMAD3 inh: inactive; TDP1 cell CPT: inactive; ATXN viability: inactive; HepG2 viability: inactive; TDP1 cell noCPT: inactive; ATXN2 expr inh: inactive

What do the screens show for `COc1cc(=O)n2c(c1C(=O)N(C)Cc1cscn1)CCN(Cc1ccc3c(c1)OCCO3)CC2`?
TDP1 cell CPT: inactive; ATXN viability: inactive; TDP1 cell noCPT: inactive

Results for Cn1cccc1C(=O)C(=O)Nc1ccccc1C(F)(F)F ?
TGFb SMAD3 inh: inactive; TDP1 cell CPT: inactive; ATXN viability: inactive; HepG2 viability: inactive; TDP1 cell noCPT: inactive; ATXN2 expr inh: inactive

How did O=C(CNC(=O)c1ccccc1)OCC(=O)c1ccc2ccccc2c1 do in these assays?
TGFb SMAD3 inh: inactive; TDP1 cell CPT: inactive; HepG2 viability: inactive; TDP1 cell noCPT: inactive

How did Cc1ccccc1C(=O)Nc1cccc(-c2nnc(SCC(=O)NCc3ccco3)n2C)c1 do in these assays?
TGFb SMAD3 inh: inactive; TDP1 cell CPT: inactive; HepG2 viability: inactive; TDP1 cell noCPT: inactive

How did COc1ccc(NC(=O)CC23CC4CC(C2)CC(n2nnc(C)n2)(C4)C3)cc1 do in these assays?
TGFb SMAD3 inh: inactive; TDP1 cell CPT: inactive; ATXN viability: inactive; HepG2 viability: inactive; TDP1 cell noCPT: inconclusive; ATXN2 expr inh: inactive
